# Source: PubChem BioAssay
# KKLEB cytotox = CF airway cell cytotoxicity counter-screen | activity change (cytotoxicity), % at 5 µM | 360,000 compounds, 0.36% hits | KKLEB CF airway cells viability, ATPlite luminescence, overnight; stronger effect = lower value; cells stimulated with P. aeruginosa culture filtrate;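 active = corrected activity change at or below -50% at 5 µM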
# CF NFkB block = cystic fibrosis NF-kB activation inhibition; KKLEB NF-kB-GFP reporter, PAF-induced, GFP fluorescence overnight; inhibition, % at 5 µM; 360,000 compounds, 0.86% hits;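 active = at least 50% inhibition at 5 µM, scaled per plate between neutral and stimulator controls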;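 note: PAF is a Pseudomonas aeruginosa culture filtrate used as stimulus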
# TWEAK Fn14 block = TWEAK-Fn14 signaling inhibition. TWEAK-stimulated Fn14 reporter cells, luciferase luminescence, 8 h. inhibition, % at 10 µM. 360,000 compounds, 2% hits; in the data active = inhibition above about 50%
# HIF-2a inh = HIF-2a inhibition | 786-0 RCC cells HIF-2a reporter, luciferase luminescence, overnight | inhibition, % at 18.8 µM | 360,000 compounds, 0.72% hits;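 active = inhibition of the luminescence signal of 40% or more relative to plate controls, in a single-dose primary screen at 18.75 µM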
# Peg3 prom inh-1 = inhibitors of Peg3 promoter; HeLa PEG-Prom luciferase reporter, luminescence, overnight; inhibition, % at 20 µM; 360,000 compounds, 1.7% hits;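 active = inhibition of at least 50% at 20 µM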
# TROY NFkB inh = TROY signaling inhibition; Q293 LMP1-TROYcd NF-kB luciferase reporter, 4 h; inhibition, % at 10 µM; 360,000 compounds, 0.98% hits;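 active = compounds whose plate-normalised and pattern-corrected inhibition of the luciferase reporter signal at the single screening dose is 50% or more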
# Peg3 prom inh-2 = Peg3 promoter inhibition confirmation | shares compounds with Peg3 prom inh-1 | HeLa PEG-Prom luciferase reporter, luminescence, overnight | inhibition, % at 20 µM | 1,300 compounds, 84% hits | AID 602417;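 active = at 20 µM dose, 40% or more inhibition averaged across four replicates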
# A number is an active result; 0 = inactive; - = no result given. Rows were chosen to be rich in hits. Some 4% of all compounds tested hit in one or more screens of this group.
SMILES,KKLEB cytotox,CF NFkB block,TWEAK Fn14 block,HIF-2a inh,Peg3 prom inh-1,TROY NFkB inh,Peg3 prom inh-2
Fc1cccc(NC(=S)NCc2ccc(Cl)cc2)c1,0,0,0,0,0,0,-
Cc1ccc(S(=O)(=O)N2[C@@H](CO)CO[C@H]2CC(=O)c2cccs2)cc1,-,-,-,0,-,-,-
CCCc1nc2c(=O)n(C)c(=O)nc-2n(C)n1,0,97,104,80,104,90,100
CN(C)CCCn1c(N)c(S(=O)(=O)c2ccccc2)c2nc3ccccc3nc21,0,0,0,0,0,0,-
O=C(Nc1ccccc1C(F)(F)F)c1cc(-c2ccccc2O)on1,0,0,0,0,0,0,-
CCCCCCCCNCCS(=O)(=O)NCc1ccc(OC)cc1,0,0,0,0,56,0,68
COc1cc(SC)ccc1C(=O)Nc1ncc(C)s1,-53,0,100,49,77,83,61
Cc1csc(SCC(=O)Nc2ccc(S(=O)(=O)N3CCCC3)cc2)n1,0,0,0,0,0,0,-
NS(=O)(=O)c1ccc(CCNC(=O)c2cc(-c3cccs3)nc3ccccc23)cc1,0,0,0,0,54,0,41
CN(Cc1cccc(-n2cccn2)c1)C(=O)CCc1nnc(C2CCCCC2)o1,0,0,0,0,0,0,-
O=C(CCN1C(=O)/C(=C/c2ccc(F)cc2)SC1=S)N[C@@H](CO)Cc1ccccc1,0,0,0,0,78.6,0,72.3
CCCCC[C@@H]1CCCCC[C@H](O)C[C@@H](O)[C@@H](O)/C=C/C(=O)O1,-,-,0,0,-,0,-
CCCNC(=O)NS(=O)(=O)c1ccc(Cl)cc1,0,0,0,0,0,0,-
CCC(C)[C@H](NC(=O)N1CC(=O)Nc2ccccc21)C(=O)NC(C)CCc1ccccc1 (some centres not stated),0,0,0,0,0,0,-
CNC(=S)NNC(=O)CSCc1c(Cl)cccc1Cl,0,0,0,0,0,0,-
COc1ccccc1CN(C)C(=O)c1cc(-c2cccs2)nc2ccccc12,0,0,73.5,0,69.0,0,81.2
O=C(/C=C\Nc1ccc2c(c1)OCO2)c1ccccn1,-54.5,0,104.2,71.4,84.6,74.7,71.2
CN(C)c1ccc(N=Nc2ccc(C(=O)O)cc2)cc1,0,0,98,54,65,0,0
c1ccc(COc2cccc(-c3cc4nc(NCCOc5ccccc5)ccn4n3)c2)cc1,0,0,0,0,0,0,-
CCN1CCN(c2ncc(C(=O)Nc3cc(Cl)ccc3OC)c3ccccc23)CC1,0,0,0,0,61,0,57
CC(C(=O)NC1CCCC1)N(C(=O)Cn1nnc(-c2ccc(F)cc2)n1)c1ccccc1F (configuration not stated),0,0,0,0,57,0,50
COc1ccc(OC)c(NC(=O)c2sc3ncnc(N4CCN(c5ccccn5)CC4)c3c2C)c1,0,0,0,0,0,0,-
Cc1ccc(CC2(OCCN(C)C)CCC(C(C)(C)C)CC2)cc1 (configuration not stated),0,0,0,0,95.4,0,100.8
COc1cccc(C(c2nnnn2CCc2ccccc2)N2CCN(c3ccccc3)CC2)c1OC (configuration not stated),0,0,0,0,51,0,0
CS(=O)(=O)N1CCCC(C(=O)NCc2cccs2)C1 (configuration not stated),0,0,0,0,0,0,-
SMILES,KKLEB cytotox,CF NFkB block,TWEAK Fn14 block,HIF-2a inh,Peg3 prom inh-1,TROY NFkB inh,Peg3 prom inh-2
CC(=O)Nc1ccc(S(=O)(=O)N(Cc2cccnc2)Cc2cc3ccccc3[nH]c2=O)cc1,0,81,0,0,56,0,46
NC(=O)c1sc2nc(-c3ccccc3)c3c(c2c1N)CCCC3,0,0,0,0,0,0,-
O=C(C[n+]1cc(-c2ccccc2)n2c1CCC2)Nc1nc(-c2ccccc2)cs1,0,0,0,0,0,0,-
COc1cccc(Nc2nc(C(N)Cc3ccccc3)cs2)n1 (configuration not stated),0,0,0,0,89,0,96
O=C(COc1ccc2c(c1)CCC2)Nc1ccccn1,0,0,97,60,75,71,67
CN(C(=O)CSc1n[nH]c(N)n1)C1CCCCC1,0,0,0,0,0,0,-
COc1cc(/C=N\NC(=O)c2ccc(-c3ccccc3)cc2)cc(OC)c1O,0,0,0,0,0,0,-
CC(C)N1CCc2c(sc(NC(=O)c3cc4cc([N+](=O)[O-])ccc4s3)c2C(N)=O)C1,0,0,0,0,97,0,98
COc1ccc(-c2cc(C(=O)N(C)Cc3cccc(OC)c3OC)c3ccccc3n2)cc1OC,0,0,0,0,55.1,0,56.2
Cc1[nH]n(-c2nc(-c3ccc(Cl)cc3)cs2)c(=O)c1N=Nc1ccc(O)cc1,0,0,87.7,0,54.2,0,0
CCn1nc(C)c(/C=N/NC(=S)Nc2ccc(Cl)cc2Cl)c1C,0,0,0,0,0,0,-
Cc1cc(C=C2C(=O)c3ccccc3C2=O)c(C)n1-c1ccc(C(=O)O)cc1,0,0,0,0,0,0,-
COC(=O)C1=C(C)N(Cc2ccccc2)C(=NCCc2c[nH]c3ccccc23)N[C@H]1c1cccc(C(F)(F)F)c1,0,0,0,0,99,0,98
CC1(C)C(=O)C=CC(=O)C(C)(C)C(=O)C=CC(=O)C(C)(C)C2=CC=C(O2)C(C)(C)C(=O)C=CC1=O,0,0,0,0,106,0,100
CC(=O)c1c(C)nn(-c2ccccc2)c1C,0,0,0,0,0,0,-
CS(=O)(=O)c1ccc(C(=O)NCCN2C(=O)S/C(=C\c3cccnc3)C2=O)cc1[N+](=O)[O-],-68,78,83,0,99,0,54
OC(c1ccccc1)(c1ccccc1)C1CCN(CCCOc2ccc(F)cc2)CC1,-,-,0,0,-,0,-
CC1(C)Oc2cc3oc(-c4cc(O)cc(O)c4)cc3cc2CC1O (configuration not stated),0,0,76,0,59,80,65
COc1cc(NC(=O)c2cccs2)c(C(=O)OCC(=O)c2cc(C)n(-c3ccccc3)c2C)cc1OC,0,0,0,0,59,0,83
